Source: PubChem BioAssay (Tox21)
Where “and” joins values, the source holds several entries; their conditions need not be identical. Equal values may be shown once. Values without a mark were called inactive. Results filed as inconclusive are left out. A call without a number means that no potency is given here. Calls of active or inactive are those of the source. Unless noted, the call rests on the fitted dose curve; in most records, active means well fitted curve in the direction sought with a large enough effect in the repeat runs; inconclusive means weak or mixed curves; inactive means no such curve, though single readings can be large; an effect the other way counts as inactive or inconclusive.

Legend:
[1] = qHTS assay to identify small molecule agonists of the hypoxia (HIF-1) signaling pathway - cell viability counter screen (AID 1224844; calls by dose curve; further: nearly all actives have a fitted effect of over 50% in size; further: potency means the concentration at half of the fitted maximal effect)
Procedure, shortened: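 ME-180 HRE-bla cells, 2,000/well, 0.5% dialyzed FBS; 5 hr settle, 17 hr compound at 37C/5% CO2; CCF4-AM reporter read first, then CellTiter-Glo luminescence after 30 min RT.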

[2] = qHTS assay to identify small molecule agonists of H2AX (AID 1224845; active means well fitted activation curve with a large enough effect in the signal ratio in the repeat runs, not every such curve was filed as active; the % refers to the signal ratio; further: potency means the concentration at half of the fitted maximal effect)
Procedure, shortened: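 Wild-type CHO-K1 cells, plated overnight, exposed 3hr at 37C to 15 concentrations (0.76% DMSO final). Lysed, then HTRF anti-pH2AX (S139) cryptate and anti-H2AX-d2 antibodies, 24 hr room temperature; 665/620 nm emission read.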

[3] = qHTS assay to identify small molecule agonists of H2AX - cell viability counter screen (AID 1224847; calls by dose curve; further: nearly all actives have a fitted effect of over 30% in size; further: potency means the concentration at half of the fitted maximal effect; on activity change, negative = cytotoxicity: top concentration of the series differs between compounds)
Procedure, shortened: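 Cells plated first: CHO-K1, 1000 per well in 10% FBS medium, incubated overnight at 37C. Then 15-point compound titration added (final DMSO 0.76%) for 3 hr. Finally CellTiter-Glo added and luminescence read.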

[4] = qHTS RealTime-Glo MT Cell Viability Assay in HepG2 cells - 24 hour (AID 1224867); further: nearly all actives have a fitted effect of over 50% in size; further: potency means the concentration at half of the fitted maximal effect
Procedure, shortened: (§1)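 qHTS, HepG2, 600 cells/well, RealTime-Glo (NanoLuc + prosubstrate) added with cells; 5 h preincubation; DMSO compound addition; 37 C; luminescence at 0/8/16/24/32/40 h.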

[5] = qHTS RealTime-Glo MT Cell Viability Assay in HEK293 cells - 32 hour (AID 1224868); further: nearly all actives have a fitted effect of over 50% in size; further: potency means the concentration at half of the fitted maximal effect; on activity change, negative = cytotoxic: top concentration of the series differs between compounds
Procedure, shortened: (§2)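 Assay medium contained NanoLuc luciferase plus cell-permeant prosubstrate, added with HEK293 cells at 600 cells/well. After 5 h at 37 C/5% CO2 compounds were added; plates stayed at 37 C for 40 h with serial luminescence reads.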

[6] = A CellTox Green Cytotoxicity Assay to monitor cytotoxicity in HEK293 cells - 0 hour (AID 1224869); further: nearly all actives have a fitted effect of over 50% in size
Procedure, shortened: (§3)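 Nonlytic real-time cytotoxicity: HEK293 + CellTox Green reagent plated, 5 h preincubation, pintool compound addition (23 nL in DMSO), 37 C for 40 h, fluorescence measured at successive time points.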

[7] = qHTS RealTime-Glo MT Cell Viability Assay in HepG2 cells - 40 hour (AID 1224870); further: nearly all actives have a fitted effect of over 50% in size; further: potency means the concentration at half of the fitted maximal effect
Procedure, shortened: (§4)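 HepG2 cells (600/well) mixed with RealTime-Glo MT reagent, settled 5 h at 37 C/5% CO2 before compound addition. Nonlytic NanoLuc luminescence from viable-cell prosubstrate reduction read repeatedly during 40 h treatment at 37 C.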

[8] = A CellTox Green Cytotoxicity Assay to monitor cytotoxicity in HEK293 cells - 40 hour (AID 1224871); further: nearly all actives have a fitted effect of over 45% in size; further: potency means the concentration at half of the fitted maximal effect
Procedure, shortened: as §3

[9] = qHTS RealTime-Glo MT Cell Viability Assay in HEK293 cells - 16 hour (AID 1224872); further: nearly all actives have a fitted effect of over 50% in size; further: potency means the concentration at half of the fitted maximal effect; on activity change, negative = cytotoxicity: top concentration of the series differs between compounds
Procedure, shortened: as §2

[10] = qHTS RealTime-Glo MT Cell Viability Assay in HepG2 cells - 8 hour (AID 1224873); further: nearly all actives have a fitted effect of over 55% in size; further: potency means the concentration at half of the fitted maximal effect
Procedure, shortened: as §4

[11] = qHTS RealTime-Glo MT Cell Viability Assay in HEK293 cells - 40 hour (AID 1224874); conditions: RealTime-Glo luminescence; max response: active compounds read low; further: nearly all actives have a fitted effect of over 50% in size; further: potency means the concentration at half of the fitted maximal effect
Procedure, shortened: (§5)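 Cells were seeded together with NanoLuc luciferase and a prosubstrate that viable cells reduce to a luciferase substrate. After a 5 h incubation at 37 C/5% CO2, compounds were added and luminescence was measured repeatedly during 40 h of treatment.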

[12] = A CellTox Green Cytotoxicity Assay to monitor cytotoxicity in HEK293 cells - 24 hour (AID 1224875); further: nearly all actives have a fitted effect of over 45% in size; further: potency means the concentration at half of the fitted maximal effect
Procedure, shortened: as §3

[13] = A CellTox Green Cytotoxicity Assay to monitor cytotoxicity in HepG2 cells - 16 hour (AID 1224876); further: nearly all actives have a fitted effect of over 45% in size; further: potency means the concentration at half of the fitted maximal effect
Procedure, shortened: (§6)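 Read-out is fluorescence of a cyanine dye excluded from live cells that stains DNA of dead HepG2 cells, with signal proportional to cytotoxicity. Plates were read at 0, 8, 16, 24, 32 and 40 h after compound addition.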

[14] = qHTS RealTime-Glo MT Cell Viability Assay in HepG2 cells - 32 hour (AID 1224877); further: nearly all actives have a fitted effect of over 55% in size; further: potency means the concentration at half of the fitted maximal effect
Procedure, shortened: as §1

[15] = A CellTox Green Cytotoxicity Assay to monitor cytotoxicity in HepG2 cells - 24 hour (AID 1224878); further: nearly all actives have a fitted effect of over 45% in size; further: potency means the concentration at half of the fitted maximal effect
Procedure, shortened: as §6

[16] = qHTS RealTime-Glo MT Cell Viability Assay in HEK293 cells - 0 hour (AID 1224880)
Procedure, shortened: as §5

[17] = A CellTox Green Cytotoxicity Assay to monitor cytotoxicity in HepG2 cells - 40 hour (AID 1224879); further: nearly all actives have a fitted effect of over 40% in size; further: potency means the concentration at half of the fitted maximal effect
Procedure, shortened: as §6

[18] = qHTS assay to identify small molecule antagonists of the estrogen related receptor (ERR) signaling pathway from Tox21 library (AID 1224848); further: nearly all actives have a fitted effect of over 50% in size; further: potency means the concentration at half of the fitted maximal effect
Procedure, shortened: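 Luminescent reporter read-out (ONE-Glo) from NTP's ERR cell line after 18 h treatment at 37 C with DMSO-dissolved Tox21 compounds; cells pre-plated 6 h beforehand at 2,000 per well.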

[19] = qHTS assay to identify small molecule agonists of the estrogen related receptor (ERR) signaling pathway from Tox21 library (AID 1224849; calls by dose curve; further: nearly all actives have a fitted effect of over 15% in size); conditions: ERR reporter cell line, ONE-Glo luciferase, 18 h; at 92.4 µM (top of the series)
Procedure, shortened: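 ERR cells, 6 h pre-incubation 37 C/5% CO2; cpd in DMSO pinned; 18 h 37 C; ONE-Glo added, 30 min RT; luminescence read. Agonist mode, qHTS.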

O=C(O)C(O)C(O)C(=O)O (stereo not given)
Potency [1]: inactive | Potency [2]: inactive | Potency [3]: inactive | Potency [4]: inactive | Potency [5]: inactive | Potency [6]: inactive | Potency [7]: inactive | Potency [8]: inactive | Potency [9]: inactive | Potency [10]: inactive | max response [11]: -0.119% | Potency [12]: inactive | Potency [13]: inactive | Potency [14]: inactive | Potency [15]: inactive | outcome [16]: inactive

Cc1ncc(C[n+]2csc(CCO)c2C)c(N)n1
Potency [1]: inactive | Potency [2]: inactive | Potency [3]: inactive | Potency [4]: inactive | Potency [5]: inactive | Potency [6]: inactive | Potency [7]: inactive | Potency [8]: inactive | Potency [9]: inactive | Potency [10]: inactive | max response [11]: -4.98% | Potency [12]: inactive | Potency [13]: inactive | Potency [14]: inactive | Potency [15]: inactive | Potency [17]: inactive | outcome [16]: inactive

O=C1CC[C@@]2(O)[C@H]3Cc4ccc(O)c5c4[C@@]2(CCN3CC2CC2)[C@H]1O5
Potency [1]: inactive | Potency [2]: inactive | Potency [3]: inactive | Potency [4]: inactive | Potency [5]: inactive | Potency [6]: inactive | Potency [7]: inactive | Potency [8]: inactive | Potency [9]: inactive | Potency [10]: inactive | max response [11]: 3.94% | Potency [12]: inactive | Potency [13]: inactive | Potency [14]: inactive | Potency [15]: inactive | Potency [17]: inactive | outcome [16]: inactive

O=C(O)c1cc(I)cc(I)c1I
Potency [1]: inactive | Potency [2]: inactive | Potency [3]: inactive | Potency [4]: inactive | Potency [5]: inactive | Potency [6]: inactive | Potency [7]: inactive | Potency [8]: inactive | Potency [9]: inactive | Potency [10]: inactive | max response [11]: -4.51% | Potency [12]: inactive | Potency [13]: inactive | Potency [14]: inactive | Potency [15]: inactive | outcome [16]: inactive

NNCCO
Potency [1]: inactive | Potency [2]: inactive | Potency [3]: inactive | Potency [18]: inactive | Potency [4]: inactive | Potency [5]: inactive | Potency [6]: inactive | Potency [7]: inactive | Potency [8]: inactive | Potency [9]: inactive | Potency [10]: inactive | max response [11]: -1.69% | Potency [12]: inactive | Potency [13]: inactive | Potency [14]: inactive | Potency [15]: inactive | Potency [17]: inactive | outcome [16]: inactive

O=C1c2ccccc2C(=O)N1SC(Cl)(Cl)Cl
Potency [1]: 3.83 µM (active) and 7.76 µM (active) | Potency [2]: 9.93 µM (active) and 16 µM (active) | Potency [3]: 12.5 µM (active) | Potency [18]: 30.2 µM (active) and 30.6 µM (active) | activity change, positive = activation [19]: -68.2% and -64.1% | Potency [4]: 34.2 µM (active) and 13.8 µM (active) | Potency [5]: 6.82 µM (active) and 6.92 µM (active) | Potency [6]: inactive | Potency [7]: 34.2 µM (active) and 15.5 µM (active) | Potency [8]: 10.8 µM (active) and 11 µM (active) | Potency [9]: 3.42 µM (active) and 3.89 µM (active) | Potency [11]: 6.82 µM (active) and 9.77 µM (active) | Potency [13]: 43 µM (active) and 54.9 µM (active) | Potency [14]: 34.2 µM (active) and 13.8 µM (active) | Potency [15]: 34.2 µM (active) and 21.9 µM (active) | outcome [16]: inactive

Nc1c(Br)cc(Br)c2c1C(=O)c1ccccc1C2=O
activity change, negative = cytotoxicity [1]: 1.81% [at 15.8 µM] | activation (H2AX phosphorylation) [2]: 2.27% [at 31.6 µM] | activity change, negative = cytotoxicity [3]: -4.33% [at 31.6 µM] | activity, negative = inhibition [18]: 31.1% [at 19 µM] | activity change, negative = cytotoxicity [4]: -0.948% [at 15.8 µM] | cytotoxicity [6]: -2.18% [at 15.8 µM] | activity change, negative = cytotoxic [7]: 16.3% [at 15.8 µM] | cytotoxicity increase [8]: -1.3% [at 15.8 µM] | viability change, negative = cytotoxic [10]: -13.9% [at 15.8 µM] | activity change [12]: -4.1% [at 15.8 µM, active compounds read high] | cytotoxicity increase [13]: -4.68% [at 15.8 µM] | activity change, negative = cytotoxic [14]: 5.09% [at 15.8 µM] | cytotoxicity [15]: -5.93% [at 15.8 µM] | cytotoxicity increase [17]: -11% [at 15.8 µM] | activity change, negative = cytotoxicity [16]: -4.62% [at 15.8 µM]

C=CC(=O)NC(C)(C)CC(C)=O
Potency [1]: inactive | Potency [2]: inactive | Potency [3]: inactive | Potency [4]: inactive | Potency [5]: inactive | Potency [6]: inactive | Potency [7]: inactive | Potency [8]: inactive | Potency [9]: inactive | Potency [10]: inactive | max response [11]: 3.92% | Potency [12]: inactive | Potency [13]: inactive | Potency [14]: inactive | Potency [15]: inactive | Potency [17]: inactive | outcome [16]: inactive

CC(CC(C(N)=O)(c1ccccc1)c1ccccc1)N(C)C (stereo not given)
Potency [1]: inactive | Potency [2]: inactive | Potency [3]: inactive | Potency [4]: inactive | Potency [5]: inactive | Potency [6]: inactive | Potency [7]: inactive | Potency [8]: inactive | Potency [9]: inactive | Potency [10]: inactive | max response [11]: 3.65% | Potency [12]: inactive | Potency [13]: inactive | Potency [14]: inactive | Potency [15]: inactive | Potency [17]: inactive | outcome [16]: inactive

CCCCCCCCn1sccc1=O
Potency [1]: 4.91 µM (active) and 3.63 µM (active) | Potency [2]: inactive | Potency [3]: 50.6 µM (active) and 26.5 µM (active) | Potency [18]: 17.3 µM (active) and 9.05 µM (active) | activity change, positive = activation [19]: -82.6% and -70% | Potency [4]: 43.7 µM (active) and 16.2 µM (active) | Potency [5]: 11 µM (active) and 12.9 µM (active) | Potency [6]: inactive | Potency [7]: 43.7 µM (active) and 14.5 µM (active) | Potency [8]: 55.1 µM (active) and 20.4 µM (active) | Potency [9]: 13.8 µM (active) and 14.5 µM (active) | Potency [10]: 43.7 µM (active) and 16.2 µM (active) | Potency [11]: 11 µM (active) and 12.9 µM (active) | Potency [12]: 55.1 µM (active) and 40.8 µM (active) | Potency [13]: 55.1 µM (active) and 25.7 µM (active) | Potency [14]: 43.7 µM (active) and 16.2 µM (active) | Potency [15]: 49.1 µM (active) and 25.7 µM (active) | Potency [17]: 43.7 µM (active) and 20.4 µM (active)

CN[C@@H](C)[C@H](O)c1ccccc1
Potency [1]: inactive | Potency [2]: inactive | Potency [3]: inactive | Potency [4]: inactive | Potency [5]: inactive | Potency [6]: inactive | Potency [7]: inactive | Potency [8]: inactive | Potency [9]: inactive | Potency [10]: inactive | max response [11]: 1.2% | Potency [12]: inactive | Potency [13]: inactive | Potency [14]: inactive | Potency [15]: inactive | Potency [17]: inactive | outcome [16]: inactive

OCCSSCCO
Potency [1]: inactive | Potency [2]: inactive | Potency [3]: inactive | Potency [4]: inactive | Potency [5]: inactive | Potency [6]: inactive | Potency [7]: inactive | Potency [8]: inactive | Potency [9]: inactive | Potency [10]: inactive | max response [11]: 3.99% | Potency [12]: inactive | Potency [13]: inactive | Potency [14]: inactive | Potency [15]: inactive | outcome [16]: inactive
